Measurements published in PubChem BioAssay (NCATS).
Results filed as inconclusive are left out. Active and inactive are the calls of the source. Unless noted, calls come from the whole dose curve; as a rule, active = well fitted curve in either direction with a large enough effect (not every such curve was filed as active); inconclusive = small, poorly fitted or top-dose-only effect, or another doubt; inactive = flat fitted curve, though single readings scatter.

Legend:
[1] = AP1 Signaling Pathway (AID 357); settings: ME-180 AP-1-bla reporter, EGF-induced, beta-lactamase ratio, 5 h; at 17.2 µM (top of the series) unless noted;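 note: ME-180 reporter cells stimulated with EGF at its EC50 level; % is set by controls: 0 for no effect and ±100 for the full control effect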
How it was run: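 Cells are seeded overnight, exposed to compound titrations and an EC50 level of EGF for 5 hours at 37 °C, then loaded with CCF4 dye for 2.5 hours. Beta-lactamase activity under the AP-1 element is read as a blue/green ratio.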

[2] = NFAT Signaling Pathway (AID 444); settings: Jurkat NFAT-bla M1, carbachol, beta-lactamase ratio, 5 h; at 17.2 µM (top of the series) unless noted;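 note: carbachol stimulus at about its EC50 of 1 µM final; % is set by controls: 0 for no effect and ±100 for the full control effect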
How it was run: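 Jurkat cells carrying an NFAT-driven β-lactamase reporter and co-transfected muscarinic M1 receptor were treated with compound plus carbachol (1 uM final, an EC50 level) for 5 h at 37 °C. CCF4 loading followed for 1 h at RT; 460/530 nm ratio gave %activity.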

[3] = Stat Signaling Pathway (AID 446); settings: ME-180 (cervical carcinoma) SIE beta-lactamase reporter, IL-6 stimulated, 5 h; at 17.2 µM (top of the series) unless noted;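 note: ME-180 cervical cancer cells given 40 pM IL-6 alongside compound; SIE-controlled beta-lactamase reporter measured as 460/530 nm FRET emission ratio; % is set by controls: 0 for no effect and ±100 for the full control effect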
How it was run: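 Normalization used AC90 stimulation (300 pM IL-6) and AC90 inhibition (125 nM pan-JAK inhibitor at 40 pM IL-6). The underlying signal is SIE-driven beta-lactamase in ME-180 cells after 5 h IL-6 exposure with compound.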

[4] = target: Glucocorticoid receptor (Homo sapiens) (UniProt P04150); assay: GR-GFP Redistribution (AID 450;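 active = compounds whose dose series gives a full or clear partial fitted curve of increased nuclear translocation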; note: potency is the fitted concentration of half-maximal effect)
[5] = target: Glucocorticoid receptor (Homo sapiens) (UniProt P04150); assay: GR-EFC Redistribution (AID 451; calls by dose curve; note: potency is the fitted concentration of half-maximal effect); settings: CHO-K1 GR-EFC translocation, beta-gal luminescence, 2 h
How it was run: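 CHO-K1 cells stably expressing nuclear-localized β-gal enzyme acceptor and GR fused C-terminally to the enzyme donor fragment; ligand-driven nuclear translocation restores β-gal by complementation. Compounds titrated up to 46 uM final, 2 h at 37 °C; luminescence read.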

[6] = target: Mitogen-activated protein kinase 10 (Mus musculus) (UniProt Q61831); assay: JNK3 AlphaScreen Assay (AID 530);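 note: kinase came from lysate of stimulated human HepG2 cells; signal reports phosphorylation of biotinylated GST-cJun 1-79 at Ser73 with 10 µM ATP; % is set by controls: 0 for no effect and ±100 for the full control effect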
How it was run: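 Phosphorylation of biotinylated GST-cJun(1-79) at Ser73 is measured by AlphaScreen proximity luminescence. Enzyme is JNK3 in HepG2 lysates activated with interleukin-1beta and tumor necrosis factor alpha; ATP is 10 uM final.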

[7] = target: 3',5'-cyclic-AMP phosphodiesterase 4B (Homo sapiens) (UniProt Q07343); assay: qHTS Assay for Inhibitors of PDE-IV (AID 607; active = well fitted activation curve with a large enough effect in the main read-out, with a control signal flat, not every such curve was filed as active; note: % of control where 0% means no effect)
How it was run: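 HEK293 ACTOne cells with CNG channel (1000/well), endogenous PDE4; membrane potential dye, compounds up to 22.9 uM final. Fluorescence Ex 535/Em 590; RO 20-1724 (100 uM final) as reference.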

[8] = target: Cytochrome P450 3A4 (Homo sapiens) (UniProt P08684); assay: qHTS Assay for Activators of Cytochrome P450 3A4 (AID 885; active = well fitted curve in the direction sought with a large enough effect; an effect the other way counts as inactive or inconclusive; note: nearly all actives have a fitted effect of over 65% in size)
How it was run: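 Human CYP3A4 dealkylates Luciferin-PPXE to luciferin, which luciferase detection converts to light. Substrate was at its KM (25uM), buffer 200mM KPO4, reaction 60 min at RT.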

[9] = qHTS Assay for Identification of Small Molecule Agonists for Thrombopoietin (TPO) Signaling Pathway (AID 917; active = well fitted curve in the direction sought with a large enough effect; an effect the other way counts as inactive or inconclusive; note: % is set by controls: 0 for no effect and ±100 for the full control effect)
How it was run: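 Ba/F3 (mouse) + hTPO receptor + GpIIb-promoter luciferase; IL-3 withdrawn overnight; compound + 26 pM TPO (EC50), 24 hrs, 37 C, 5% CO2; Steadylite luminescence, 10 min RT.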

[10] = target: Pyruvate kinase (Leishmania mexicana) (UniProt Q27686); assay: qHTS Validation Assay for Inhibitors of Leishmania Mexicana Pyruvate Kinase (AID 945; active = well fitted curve in the direction sought with a large enough effect; an effect the other way counts as inactive or inconclusive;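 note: 0% = DMSO only neutral control wells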)
How it was run: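 Mutant LmPYK (E451W), 0.2 nM, plus 0.5 mM PEP and 0.1 mM ADP in 50 mM imidazole pH 7.2 containing 0.01% Tween 20 and 0.05% BSA. Incubated 1 h at room temperature; luminescence via PKLight, normalized to DMSO.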

[11] = target: Pyruvate kinase PKM (Homo sapiens) (UniProt P14618); assay: qHTS Assay for Activators of Human Muscle Pyruvate Kinase (AID 954; active = well fitted curve in the direction sought with a large enough effect, not every such curve was filed as active;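 note: 0% = uninhibited enzyme and -100% = no enzyme or full thiadiazolimine inhibition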)
How it was run: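 Compound pinned into substrate mix (0.5 mM PEP, 0.1 mM ADP), then 0.1 nM PKM2 added; 1 h, RT. Stop/detection luciferase reagent added, luminescence read. Normalized to no-inhibition and no-enzyme or reference-inhibitor controls.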

[12] = target: Alpha-galactosidase A (Homo sapiens) (UniProt P06280); assay: Counterscreen for Glucocerebrosidase Inhibitors: qHTS Assay for Human alpha-Galactosidase at pH 4.5 (AID 992; active = well fitted curve in the direction sought with a large enough effect; an effect the other way counts as inactive or inconclusive; note: 0% is about no effect)
How it was run: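 Steps: enzyme (2 nM final), then compound across 0.7 nM to 77 uM, then 80 uM fluorogenic galactopyranoside substrate; incubate 20 min at room temperature; quench at pH 10; measure fluorescence at 365/440 nm.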

Sequence of Glucocorticoid receptor (Homo sapiens) (P04150 whole entry, looked up, the tested form may be a part): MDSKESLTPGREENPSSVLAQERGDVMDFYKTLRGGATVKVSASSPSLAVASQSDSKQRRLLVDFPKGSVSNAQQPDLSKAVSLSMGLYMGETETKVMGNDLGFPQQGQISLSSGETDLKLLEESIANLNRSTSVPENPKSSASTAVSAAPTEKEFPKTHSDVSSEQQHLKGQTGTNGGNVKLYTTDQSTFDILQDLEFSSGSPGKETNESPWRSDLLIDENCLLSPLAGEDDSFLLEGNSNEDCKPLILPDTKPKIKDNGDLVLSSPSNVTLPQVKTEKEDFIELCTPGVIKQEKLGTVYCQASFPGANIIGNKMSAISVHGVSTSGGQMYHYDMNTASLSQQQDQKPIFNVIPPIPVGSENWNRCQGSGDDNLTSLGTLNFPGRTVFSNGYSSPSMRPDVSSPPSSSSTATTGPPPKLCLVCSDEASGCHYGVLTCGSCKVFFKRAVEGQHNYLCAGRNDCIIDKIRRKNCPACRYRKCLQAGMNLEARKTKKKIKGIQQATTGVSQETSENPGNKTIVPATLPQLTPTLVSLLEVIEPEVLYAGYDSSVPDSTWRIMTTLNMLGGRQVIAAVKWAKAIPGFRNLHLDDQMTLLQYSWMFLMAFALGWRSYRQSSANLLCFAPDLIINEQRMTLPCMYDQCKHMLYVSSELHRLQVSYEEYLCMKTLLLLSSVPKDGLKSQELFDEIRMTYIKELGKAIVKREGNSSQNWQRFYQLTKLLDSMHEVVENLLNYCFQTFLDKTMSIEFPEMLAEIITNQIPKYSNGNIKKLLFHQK
Sequence of 3',5'-cyclic-AMP phosphodiesterase 4B (Homo sapiens) (Q07343 whole entry, looked up): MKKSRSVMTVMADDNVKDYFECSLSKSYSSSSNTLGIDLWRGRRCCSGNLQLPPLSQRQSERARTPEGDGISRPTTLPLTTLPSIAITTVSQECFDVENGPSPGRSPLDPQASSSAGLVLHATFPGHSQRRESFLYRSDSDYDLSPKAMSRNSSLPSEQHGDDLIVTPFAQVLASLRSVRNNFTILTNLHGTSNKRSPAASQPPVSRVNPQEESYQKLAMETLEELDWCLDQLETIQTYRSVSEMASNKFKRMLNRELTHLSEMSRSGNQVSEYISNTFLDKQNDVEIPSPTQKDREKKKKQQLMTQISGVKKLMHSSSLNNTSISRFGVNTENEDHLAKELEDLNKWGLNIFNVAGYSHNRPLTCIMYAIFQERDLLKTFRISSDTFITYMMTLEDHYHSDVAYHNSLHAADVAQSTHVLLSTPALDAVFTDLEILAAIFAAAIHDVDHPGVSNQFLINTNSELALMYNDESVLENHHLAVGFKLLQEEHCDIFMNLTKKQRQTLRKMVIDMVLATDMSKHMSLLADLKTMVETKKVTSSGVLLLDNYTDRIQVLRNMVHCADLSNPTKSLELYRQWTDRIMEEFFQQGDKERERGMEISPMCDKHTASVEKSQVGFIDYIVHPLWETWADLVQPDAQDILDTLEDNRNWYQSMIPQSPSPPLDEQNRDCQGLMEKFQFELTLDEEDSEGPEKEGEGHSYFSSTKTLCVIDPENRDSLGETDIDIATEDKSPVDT
Sequence of Pyruvate kinase (Leishmania mexicana) (Q27686 2-499 E452W): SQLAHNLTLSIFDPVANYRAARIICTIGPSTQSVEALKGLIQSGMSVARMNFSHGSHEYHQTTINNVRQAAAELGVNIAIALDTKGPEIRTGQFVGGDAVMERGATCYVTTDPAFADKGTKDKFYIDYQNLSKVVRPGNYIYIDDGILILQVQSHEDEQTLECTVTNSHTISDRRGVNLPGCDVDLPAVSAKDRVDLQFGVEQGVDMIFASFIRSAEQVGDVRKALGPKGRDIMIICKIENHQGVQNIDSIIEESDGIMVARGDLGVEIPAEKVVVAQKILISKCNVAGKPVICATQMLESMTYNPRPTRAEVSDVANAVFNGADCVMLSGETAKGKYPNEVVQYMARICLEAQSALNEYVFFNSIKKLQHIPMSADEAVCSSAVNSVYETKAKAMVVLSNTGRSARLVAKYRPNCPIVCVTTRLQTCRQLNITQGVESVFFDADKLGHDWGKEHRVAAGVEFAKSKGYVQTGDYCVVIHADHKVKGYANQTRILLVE
Sequence of Pyruvate kinase PKM (Homo sapiens) (P14618 whole entry, looked up): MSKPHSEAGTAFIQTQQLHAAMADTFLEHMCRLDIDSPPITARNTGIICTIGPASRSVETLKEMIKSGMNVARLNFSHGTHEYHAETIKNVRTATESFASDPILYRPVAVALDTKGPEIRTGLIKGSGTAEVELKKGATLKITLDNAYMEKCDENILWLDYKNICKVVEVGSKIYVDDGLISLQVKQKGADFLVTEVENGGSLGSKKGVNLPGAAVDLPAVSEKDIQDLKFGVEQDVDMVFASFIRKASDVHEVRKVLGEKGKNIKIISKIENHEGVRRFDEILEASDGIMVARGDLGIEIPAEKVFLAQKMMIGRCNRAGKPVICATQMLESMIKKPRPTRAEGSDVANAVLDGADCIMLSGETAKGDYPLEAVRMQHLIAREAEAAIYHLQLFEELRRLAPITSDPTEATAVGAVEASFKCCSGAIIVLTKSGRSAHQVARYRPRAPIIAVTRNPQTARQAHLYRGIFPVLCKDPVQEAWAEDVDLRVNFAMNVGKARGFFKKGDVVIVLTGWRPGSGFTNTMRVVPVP
Sequence of Cytochrome P450 3A4 (Homo sapiens) (P08684 whole entry, looked up): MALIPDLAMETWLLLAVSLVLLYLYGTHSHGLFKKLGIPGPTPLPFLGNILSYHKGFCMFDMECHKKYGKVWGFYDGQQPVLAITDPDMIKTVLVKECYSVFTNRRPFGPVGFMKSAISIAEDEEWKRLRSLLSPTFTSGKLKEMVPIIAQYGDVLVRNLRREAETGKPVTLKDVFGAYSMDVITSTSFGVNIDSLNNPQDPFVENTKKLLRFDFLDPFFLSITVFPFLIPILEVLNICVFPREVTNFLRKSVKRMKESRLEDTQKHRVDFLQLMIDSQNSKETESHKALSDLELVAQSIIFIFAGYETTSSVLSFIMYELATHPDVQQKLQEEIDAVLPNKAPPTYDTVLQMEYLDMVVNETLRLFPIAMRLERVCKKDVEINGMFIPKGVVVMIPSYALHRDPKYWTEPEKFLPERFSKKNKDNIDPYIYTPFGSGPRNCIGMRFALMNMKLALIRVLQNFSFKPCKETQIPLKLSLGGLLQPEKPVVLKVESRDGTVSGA
Sequence of Alpha-galactosidase A (Homo sapiens) (P06280 whole entry, looked up): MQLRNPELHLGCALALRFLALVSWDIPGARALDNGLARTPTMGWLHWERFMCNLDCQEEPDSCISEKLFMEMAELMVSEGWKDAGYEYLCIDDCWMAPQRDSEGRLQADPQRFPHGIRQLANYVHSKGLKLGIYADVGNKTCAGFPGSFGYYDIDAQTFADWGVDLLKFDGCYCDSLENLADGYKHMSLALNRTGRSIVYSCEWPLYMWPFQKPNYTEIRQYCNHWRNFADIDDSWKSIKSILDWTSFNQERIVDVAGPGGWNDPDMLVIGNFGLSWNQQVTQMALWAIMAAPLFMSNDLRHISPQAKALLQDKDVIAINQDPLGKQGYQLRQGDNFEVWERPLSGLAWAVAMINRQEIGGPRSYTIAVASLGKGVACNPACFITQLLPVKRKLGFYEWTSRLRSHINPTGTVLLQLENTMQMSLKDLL

COc1ccc(OC)c(C2/C(=C(\O)c3ccc(OC)c(Cl)c3)C(=O)C(=O)N2CCN(C)C)c1 (stereo unspecified)
inactive: activity change, negative = inhibition [1] 10.2% | activity change, negative = inhibition [2] 2.23% | activity, negative = inhibition [3] -6.77% | Potency [4] > 20.6 µM

CC(=O)Nc1n[nH]c(S(=O)(=O)Cc2ccc(Cl)cc2Cl)n1
inactive: activity change, negative = inhibition [1] -2.5% | activity change, negative = inhibition [2] 4.1% | activity, negative = inhibition [3] 3.27% | Potency [4] > 20.6 µM

CC(=Nc1ccc(C)c(C)c1)C1=C(O)CCC1=O
inactive: activity change, negative = inhibition [1] 13.3% | activity change, negative = inhibition [2] -8.58% | activity, negative = inhibition [3] 24.8% | Potency [4] > 20.6 µM

O=C(Nc1nnc(SCc2ccccc2F)s1)c1ccco1
inactive: activity change, negative = inhibition [1] -5.32% | activity change, negative = inhibition [2] 11.2% | activity, negative = inhibition [3] -4.78% | Potency [4] > 20.6 µM

CC(=O)Nc1ccc(S(=O)(=O)Nc2nc3n(n2)C(c2ccccc2)CC(=O)N3)cc1 (stereo unspecified)
inactive: activity change, negative = inhibition [1] 4.99% | activity change, negative = inhibition [2] 2.5% | activity, negative = inhibition [3] 1.09% | Potency [4] > 20.6 µM

COc1ccc(C2C(C#N)=C(N)Oc3cc(C)n(CCN4CCOCC4)c(=O)c32)cc1OC (stereo unspecified)
inactive: activity change, negative = inhibition [1] 0.457% | activity change, negative = inhibition [2] 24.9% | activity, negative = inhibition [3] 6.24% | Potency [4] > 20.6 µM

COc1cccc(-c2nnc3sc(-c4ccco4)nn23)c1
inactive: activity change, negative = inhibition [1] -6.59% | activity change, negative = inhibition [2] 7.27% | activity, negative = inhibition [3] -1.01% | Potency [4] > 20.6 µM

Nc1c(C(=O)NCc2ccco2)sc2nc(N3CCOCC3)c3c(c12)CCCC3
inactive: activity change, negative = inhibition [1] -27.5% | activity change, negative = inhibition [2] 16.8% | activity, negative = inhibition [3] -13.4% | Potency [4] > 20.6 µM

Fc1ccccc1/C=N/n1cnnc1
inactive: activity change, negative = inhibition [1] 3.64% | activity change, negative = inhibition [2] 1.1% | activity, negative = inhibition [3] 2.69% | Potency [4] > 20.6 µM

N#C/C(C(=O)NCc1ccccc1)=C1\SC(CCO)C(=O)N1c1ccccc1 (stereo unspecified)
inactive: activity change, negative = inhibition [1] -9.75% | activity change, negative = inhibition [2] 10.3% | activity, negative = inhibition [3] -2.91% | Potency [4] > 20.6 µM

Cc1ccc(-c2ccccc2NC(=O)C2C3C=CC(C3)C2C(=O)O)o1 (stereo unspecified)
inactive: activity change, negative = inhibition [1] -3.25% | activity change, negative = inhibition [2] -9.53% | activity, negative = inhibition [3] 11.2% | Potency [4] > 20.6 µM

Cc1csc(SCCn2c(Br)nc3c2c(=O)[nH]c(=O)n3C)n1
inactive: activity change, negative = inhibition [1] 1.52% | activity change, negative = inhibition [2] 4.32% | activity, negative = inhibition [3] 1.99% | Potency [4] > 20.6 µM

CCOC(=O)CNC(=O)Nc1ccccc1C(=O)OC
inactive: activity change, negative = inhibition [1] -9.77% | activity change, negative = inhibition [2] 12.3% | activity, negative = inhibition [3] 11.5% | Potency [4] > 20.6 µM

O=C(CN1CCc2[nH]c3ccccc3c2C1)N1CCCCC1
inactive: activity change, negative = inhibition [1] -7.36% | activity change, negative = inhibition [2] -20.1% | activity, negative = inhibition [3] 4.96% | Potency [4] > 20.6 µM

CCOC(=O)CNS(=O)(=O)c1cc(-c2n[nH]c(=O)c3ccccc23)ccc1C
inactive: activity change, negative = inhibition [1] -5.55% | activity change, negative = inhibition [2] 5.83% | activity, negative = inhibition [3] -10.1% | Potency [4] > 20.6 µM

Cc1cc(CCC(=O)O)c(C)cc1CCC(=O)O
inactive: activity change, negative = inhibition [1] 14.2% | activity change, negative = inhibition [2] 2.85% | activity, negative = inhibition [3] 7.37% | Potency [4] > 20.6 µM

Cc1c(C=NCCOCc2ccccc2)cnn1C
inactive: activity change, negative = inhibition [1] -2.81% | activity change, negative = inhibition [2] -4.41% | activity, negative = inhibition [3] 12.4% | Potency [4] > 20.6 µM

Cc1cc(C)n(Cc2cc(C)c(Cn3nc(C)cc3C)cc2C)n1
inactive: activity change, negative = inhibition [1] 14.4% | activity change, negative = inhibition [2] -3.13% | activity, negative = inhibition [3] -5.55% | Potency [4] > 20.6 µM

CC1(C)Cc2c(C#N)c(N3CCN(C(=O)c4ccccc4)CC3)nc(-c3ccco3)c2CS1
inactive: activity change, negative = inhibition [1] -7.63% | activity change, negative = inhibition [2] -24.6% | activity, negative = inhibition [3] 9.81% | Potency [4] > 20.6 µM

CSc1nc(NC(C)=O)nc(C)c1Cl
inactive: activity change, negative = inhibition [1] 11.1% | activity change, negative = inhibition [2] -9.42% | activity, negative = inhibition [3] 3.48% | Potency [4] > 20.6 µM

N=c1ncn(CC(O)CN2CCOCC2)c2nc(N3CCOCC3)[nH]c12 (stereo unspecified)
inactive: activity change, negative = inhibition [1] 6.34% | activity change, negative = inhibition [2] -3.22% | activity, negative = inhibition [3] 13.6% | Potency [4] > 20.6 µM

CS(=O)(=O)c1ccc2nc(NC(NC(=O)c3ccco3)(C(F)(F)F)C(F)(F)F)sc2c1
inactive: activity change, negative = inhibition [1] -11.7% | activity change, negative = inhibition [2] 21.2% | activity, negative = inhibition [3] -18.9% | Potency [4] > 20.6 µM

NC(=S)c1ccc[n+]([C@@H]2O[C@@H](COP(=O)([O-])OP(=O)(O)OC[C@@H]3O[C@@H](n4cnc5c(N)ncnc54)[C@@H](OP(=O)(O)O)[C@H]3O)[C@@H](O)[C@H]2O)c1
inactive: activity change, negative = inhibition [1] 5.32% [at 38 µM] | activity change, negative = inhibition [2] -7.28% [at 38 µM] | activity, negative = inhibition [3] 1.28% [at 38 µM] | Potency [4] > 46 µM | Potency [5] > 46 µM | Potency [6] | Potency [7] | Potency [8] | Potency [9] | Potency [10] | outcome [11] | outcome [12]

O=C(CSc1ncnc2nc[nH]c12)c1ccccc1
inactive: activity change, negative = inhibition [1] -9.01% [at 7.69 µM] | activity change, negative = inhibition [2] 11.7% [at 7.69 µM] | activity, negative = inhibition [3] 1.65% [at 7.69 µM] | Potency [4] > 46 µM | Potency [5] > 9.22 µM | activity change, negative = inhibition [6] -0.309% [at 11.4 µM] | Potency [7]

CCSc1nnc(NC(=O)C(C)(C(F)(F)F)C(F)(F)F)s1
inactive: activity change, negative = inhibition [1] -11.1% | activity change, negative = inhibition [2] -18.1% | activity, negative = inhibition [3] -24.8% | Potency [4] > 20.6 µM
